Among the data in the antibiotic and cytotoxicity screens of Wong et al. (2023) are cytotoxicity call values, retold here.

The campaign covered roughly 39,000 compounds. About 3,300 (8.5%) were called active. The entries come from a sample that favours actives as a whole.

For the assay, the system named is HepG2. Briefly: cytotoxicity call (relative viability < 0.9). The following applies: 10 µM.
Consider `C[C@H]1CN([C@@H](C)CO)C(=O)c2cc(NC(=O)Cn3cnnn3)ccc2O[C@@H]1CN(C)S(=O)(=O)c1ccccc1`, for which the cytotoxicity call is “inactive”.

For `COc1ccc(S(=O)(=O)Nc2ccc3c(c2)C(=O)N([C@H](C)CO)C[C@H](C)[C@H](CN(C)C(=O)Nc2cccc4ccccc24)OCCCC[C@@H](C)O3)cc1`, the cytotoxicity call was “inactive”.

As to `COc1ccc(S(=O)(=O)N(C)C[C@H]2OCCCC[C@@H](C)Oc3ccc(NC(=O)Nc4ccc5c(c4)OCO5)cc3C(=O)N([C@@H](C)CO)C[C@@H]2C)cc1`, the cytotoxicity call is “active”.

For the molecule `O=C(CCCCCNC(=O)OCc1ccc(CO[C@H]2C[C@@H](c3coc4ccccc4c3=O)C=C(C(=O)N3CCN(Cc4ccccc4)CC3)O2)cc1)NO`, the cytotoxicity call is “inactive”.

Turning to `COc1ccc(NC(=O)N(C)C[C@@H]2OCCCC[C@@H](C)Oc3ccc(NC(=O)C4CCCCC4)cc3C(=O)N([C@@H](C)CO)C[C@H]2C)cc1`, the cytotoxicity call was “inactive”.

For `C[C@@H]1CCCCO[C@H](CN(C)C(=O)Nc2cccc3ccccc23)[C@H](C)CN([C@@H](C)CO)C(=O)c2cc(NC(=O)Cc3ccccc3)ccc2O1`, the cytotoxicity call is “inactive”.

For the molecule `COc1ccc(CN(C)C[C@H]2OCCCC[C@H](C)Oc3ccc(NS(=O)(=O)c4ccc(F)cc4)cc3C(=O)N([C@@H](C)CO)C[C@H]2C)cc1`, the cytotoxicity call was “active”.

For `O=C(CN1C(=O)c2ccccc2C1=O)N1CCNCC1`, the cytotoxicity call was “inactive”.

On to `C[C@@H]1CN([C@H](C)CO)C(=O)c2cc(NC(=O)c3ccccc3)ccc2O[C@@H](C)CCCCO[C@H]1CN(C)C(=O)Nc1cccc2ccccc12`, for which the cytotoxicity call is “active”.

`COc1ccc(NC(=O)Nc2ccc3c(c2)C(=O)N([C@H](C)CO)C[C@H](C)[C@H](CN(C)S(=O)(=O)c2ccc(F)cc2)OCCCC[C@@H](C)O3)cc1`: the cytotoxicity call was “inactive”.

Consider `C[C@H](CO)N1C[C@H](C)[C@H](CN(C)Cc2ccc(Oc3ccccc3)cc2)Oc2ccc(NC(=O)Nc3cccc4ccccc34)cc2CC1=O`, for which the cytotoxicity call is “inactive”.

On to `C[C@H](CO)N1C[C@H](C)[C@H](CN(C)Cc2ccc(C(F)(F)F)cc2)Oc2ccc(NC(=O)Cc3cn(C)c4ccccc34)cc2CC1=O`, for which the cytotoxicity call was “inactive”.

Take `Nc1ccc(-n2cc(CCC(=O)NO)nn2)cc1`: the cytotoxicity call is “inactive”.

Turning to `COc1ccc(S(=O)(=O)N(C)C[C@H]2Oc3c(NC(=O)c4ccncc4)cccc3C(=O)N([C@H](C)CO)C[C@@H]2C)cc1`, the cytotoxicity call was “inactive”.

As for `Cc1nsc(-c2ccccc2)n1`, the cytotoxicity call is “inactive”.

With `Cc1noc(C)c1NC(=O)Nc1ccc2c(c1)C(=O)N([C@H](C)CO)C[C@H](C)[C@@H](CN(C)S(=O)(=O)c1cn(C)cn1)O2`, the cytotoxicity call is “inactive”.

`OC[C@H]1CC[C@@H]2O[C@H](CCc3ccc(C#CCc4ccccc4)cc3)[C@H](n3cc(-c4ccccc4)nn3)C[C@@H]2O1`: the cytotoxicity call was “inactive”.

With `Cc1ccc(S(=O)(=O)Nc2ccc3c(c2)C(=O)N([C@@H](C)CO)C[C@H](C)[C@@H](CN(C)S(=O)(=O)c2ccc(F)cc2)OCCCC[C@H](C)O3)cc1`, the cytotoxicity call was “inactive”.

For the molecule `C[C@H](CO)N1C[C@H](C)[C@@H](CN(C)C(=O)Nc2ccc(F)cc2)Oc2ccc(NS(C)(=O)=O)cc2C1=O`, the cytotoxicity call is “inactive”.

As to `O=C(Nc1nccs1)[C@@H]1[C@@H](CO)[C@@H]2Cn3c(cccc3=O)[C@H]1N2C(=O)C1CC1`, the cytotoxicity call was “inactive”.

For `CCCC(=O)Nc1ccc(OCC(O)CNC(C)C)c(C(C)=O)c1.Cl` (configuration not stated), the cytotoxicity call was “inactive”.

Turning to `C[C@@H]1CN([C@@H](C)CO)C(=O)c2cccc(NC(=O)c3ccc(-c4nccs4)cc3)c2O[C@@H]1CN(C)C(=O)Nc1ccc(C(F)(F)F)cc1`, the cytotoxicity call is “active”.

Take `Cc1ccc(S(=O)(=O)N(C)C[C@H]2Oc3ccc(NC(=O)CCN4CCOCC4)cc3CC(=O)N([C@@H](C)CO)C[C@@H]2C)cc1`: the cytotoxicity call was “inactive”.

Consider `CC(C)CC#Cc1ccc2c(c1)O[C@H](CN(C)CC1CCOCC1)[C@@H](C)CN([C@H](C)CO)S2(=O)=O`, for which the cytotoxicity call is “inactive”.

In the case of `COCC(=O)N[C@@H]1C=C[C@H](CC(=O)N2CCCCC2)O[C@@H]1CO`, the cytotoxicity call was “inactive”.

Consider `Cc1cn2c3c(=O)n(C)c(=O)n(C)c3nc2n1CCN1CCOCC1`, for which the cytotoxicity call was “inactive”.

As for `CO[C@H]1CN(C)C(=O)c2ccc(NS(=O)(=O)c3cn(C)cn3)cc2OC[C@H](C)N(CC2CC2)C[C@H]1C`, the cytotoxicity call is “inactive”.

In the case of `C[C@@H]1CN([C@H](C)CN(C)C)C(=O)c2cc(NC(=O)Cc3cn(C)c4ccccc34)ccc2O[C@H]1CN(C)S(=O)(=O)c1ccc(Cl)cc1`, the cytotoxicity call is “active”.

As for `O=C1N[C@H](Cc2c[nH]c3ccccc23)COC(=O)[C@@H](Cc2ccc(F)cc2)CCC=CC[C@@H]1CC(=O)N(CCO)Cc1ccccc1`, the cytotoxicity call was “inactive”.

Take `O=C(C[C@@H]1CC[C@@H]2[C@H](COC[C@H](O)CN2S(=O)(=O)c2ccc(Cl)cc2)O1)NCCN1CCCCC1`: the cytotoxicity call is “inactive”.

For `C[C@@H]1CCCCO[C@H](CN(C)Cc2ccc(C(F)(F)F)cc2)[C@H](C)CN([C@H](C)CO)C(=O)c2cc(NC(=O)Cc3ccccc3)ccc2O1`, the cytotoxicity call was “active”.

As for `CCS(=O)(=O)N[C@@H]1C=C[C@H](CC(=O)NCc2ccccn2)O[C@@H]1CO`, the cytotoxicity call is “inactive”.

As for `Cc1cnc(Nc2ccc(F)cc2Cl)nc1-c1c[nH]c(C(=O)N[C@H](CO)c2cccc(Cl)c2)c1`, the cytotoxicity call was “active”.

Regarding `CCCC(=O)Nc1ccc2c(c1)C(=O)N(C)C[C@@H](OC)[C@H](C)CN(Cc1cc(-c3ccccc3)on1)[C@H](C)CO2`, the cytotoxicity call was “inactive”.

`Cc1noc(C)c1NC(=O)Nc1ccc2c(c1)C(=O)N([C@H](C)CO)C[C@H](C)[C@@H](CN(C)Cc1ccc(Cl)c(Cl)c1)OCCCC[C@H](C)O2`: the cytotoxicity call is “inactive”.

For the molecule `Cn1nc(CN2CCCC2=O)c2c1CNC2`, the cytotoxicity call is “inactive”.

Consider `C[C@@H]1CN([C@H](C)CO)C(=O)Cc2cc(NC(=O)CCC(F)(F)F)ccc2O[C@H]1CN(C)Cc1ccc(-c2ccccc2)cc1`, for which the cytotoxicity call is “active”.

Turning to `CC(=O)Nc1ccccc1`, the cytotoxicity call was “inactive”.

Turning to `O=C(C[C@@H]1CC[C@@H]2[C@H](COC[C@@H](O)CN2S(=O)(=O)c2ccccc2)O1)N1CCc2ccccc2C1`, the cytotoxicity call is “inactive”.

On to `C[C@H]1CCCCO[C@@H](CN(C)C)[C@@H](C)CN([C@@H](C)CO)C(=O)c2cc(NC(=O)CCCN(C)C)ccc2O1`, for which the cytotoxicity call was “inactive”.

As for `C[C@H]1CN([C@@H](C)CO)C(=O)Cc2cc(NC(=O)Nc3ccc4c(c3)OCO4)ccc2O[C@@H]1CN(C)S(C)(=O)=O`, the cytotoxicity call was “inactive”.

On to `C[C@H](CO)N1C[C@H](C)[C@@H](CN(C)C(=O)Cc2ccccc2)OCCCC[C@H](C)Oc2ccc(NC(=O)Nc3ccc4c(c3)OCO4)cc2C1=O`, for which the cytotoxicity call was “inactive”.

In the case of `C[C@@H]1CCCCO[C@@H](CN(C)CC2CC2)[C@@H](C)CN([C@H](C)CO)C(=O)c2cc(NC(=O)Nc3ccccc3)ccc2O1`, the cytotoxicity call was “inactive”.

On to `C[C@@H]1CN([C@@H](C)CO)C(=O)c2cc(C3=CCCC3)cnc2O[C@H]1CN(C)C(=O)Nc1ccc(C(F)(F)F)cc1`, for which the cytotoxicity call is “inactive”.

As for `Cc1noc(C)c1NC(=O)Nc1cccc2c1O[C@@H](CN(C)Cc1ccc(Cl)c(Cl)c1)[C@@H](C)CN([C@@H](C)CO)C2=O`, the cytotoxicity call is “inactive”.

In the case of `C[C@H](CO)N1C[C@H](C)[C@@H](CN(C)Cc2ccc(Cl)c(Cl)c2)Oc2ccc(NC(=O)C3CCCCC3)cc2C1=O`, the cytotoxicity call is “inactive”.

Consider `Cc1ccc(S(=O)(=O)Nc2ccc3c(c2)C(=O)N([C@@H](C)CO)C[C@@H](C)[C@@H](CN(C)Cc2ccc(C(F)(F)F)cc2)OCCCC[C@H](C)O3)cc1`, for which the cytotoxicity call is “inactive”.

On to `CC(=O)NCCCC[C@@H]1NC(=O)[C@@H]2C[C@H](C(=O)NCCCCN(C)C)[C@H](c3cccc(OCCO)c3)N2C1=O`, for which the cytotoxicity call was “inactive”.

Regarding `CCOC(=O)c1cc2c(c(-c3cccc(Br)c3)n1)[C@@H](CCOC)N([S@](=O)C(C)(C)C)C2`, the cytotoxicity call was “inactive”.

As to `O=C1NC(=O)[C@@H](c2ccccc2)N1`, the cytotoxicity call is “inactive”.

Regarding `C[C@@H]1CN([C@@H](C)CO)C(=O)Cc2cc(NC(=O)Nc3cccc4ccccc34)ccc2O[C@@H]1CN(C)S(=O)(=O)c1cccs1`, the cytotoxicity call was “active”.

Turning to `C[C@@H]1CN([C@H](C)CO)C(=O)c2cc(NS(=O)(=O)c3ccc(F)cc3)ccc2O[C@H]1CN(C)S(C)(=O)=O`, the cytotoxicity call was “inactive”.

For the molecule `C[C@H](CO)N1C[C@H](C)[C@H](CN(C)Cc2ccc3c(c2)OCO3)OCCCC[C@H](C)Oc2ccc(NC(=O)C3CCCCC3)cc2C1=O`, the cytotoxicity call was “inactive”.

As for `C[C@H]1CCCCO[C@H](CN(C)C(=O)NC2CCCCC2)[C@@H](C)CN([C@@H](C)CO)C(=O)c2cc(NS(=O)(=O)c3ccc(Cl)cc3)ccc2O1`, the cytotoxicity call is “inactive”.

As for `C[C@H]1CCCCO[C@H](CN(C)C(=O)C2CCCCC2)[C@@H](C)CN([C@@H](C)CO)C(=O)c2cc(NC(=O)Nc3ccc(F)cc3)ccc2O1`, the cytotoxicity call was “active”.

Take `Cn1c(=O)c2cc(S(=O)(=O)N3CCOCC3)ccc2n(C)c1=O`: the cytotoxicity call is “inactive”.

Regarding `COc1ccc(C#Cc2ccc3c(c2)[C@]2(C(=O)N3)[C@H](C(=O)N3CCCCCCC3)[C@H]3C(=O)O[C@H](c4ccccc4)[C@H](c4ccccc4)N3[C@@H]2c2ccc(O)cc2)cc1`, the cytotoxicity call was “active”.

Consider `CN(C)CCCN1C(=O)[C@@]2(Cc3ccccc31)c1ccccc1C(=O)N(C1CCCCC1)[C@H]2c1ccc(CO)cc1`, for which the cytotoxicity call is “inactive”.

Consider `CCNC(=O)C[C@H]1C=C[C@@H](NC(=O)C2CCOCC2)[C@@H](CO)O1`, for which the cytotoxicity call was “inactive”.

On to `COc1ccc(CN(C)C[C@H]2OCCCC[C@H](C)Oc3ccc(NC(=O)Nc4ccc(OC)cc4)cc3C(=O)N([C@H](C)CO)C[C@H]2C)cc1`, for which the cytotoxicity call is “active”.

For `NCCCC[C@@H]1NC(=O)[C@H]2C[C@@H](C(=O)NCc3ccc(F)cc3)[C@@H](c3cccc(OCCO)c3)N2C1=O`, the cytotoxicity call is “inactive”.

Turning to `C[C@@H]1CN([C@@H](C)CO)C(=O)Cc2cc(NC(=O)Nc3cccc4ccccc34)ccc2O[C@H]1CN(C)C(=O)Nc1ccccc1`, the cytotoxicity call was “inactive”.

On to `O=C(OC1Cc2c(O)cc(O)cc2OC1c1cc(O)c(=O)c2c(O)c(O)cc(C3Oc4cc(O)cc(O)c4CC3O)c2c1)c1cc(O)c(O)c(O)c1` (configuration not stated), for which the cytotoxicity call is “inactive”.

For the molecule `C[C@H](CO)N1C[C@H](C)[C@H](CN(C)C(=O)NC2CCCCC2)OCCCC[C@H](C)Oc2ccc(NC(=O)CCC(F)(F)F)cc2C1=O`, the cytotoxicity call is “inactive”.

Take `COc1ccc(S(=O)(=O)Nc2ccc3c(c2)C(=O)N([C@@H](C)CO)C[C@@H](C)[C@H](CN(C)S(=O)(=O)c2ccc(Cl)cc2)OCCCC[C@H](C)O3)cc1`: the cytotoxicity call is “inactive”.

As for `O=C(C[C@H]1C[C@@H]2c3cc(NC(=O)c4ccc5c(c4)OCO5)ccc3O[C@@H]2[C@@H](CO)O1)NCCN1CCCCC1`, the cytotoxicity call is “inactive”.

In the case of `O=C(NCC[C@H]1CC[C@H](NS(=O)(=O)c2cccc(F)c2)[C@H](CO)O1)C1CC1`, the cytotoxicity call was “inactive”.
